# Assay results published in the supplement of paper PMC4166925.
# ± gives the standard deviation of the averaged measurements. The full ranking holds about 33,000 sequences; the median of “E-score (dimensionless, -0.5 to 0.5)” is about -0.046, and the highest 2% start at about 0.36. Many of the other results were omitted from the sample, so the highest values are more common in it than they were.
# Test system: T1, SpTbr T-box DNA-binding domain (GST fusion)
# T1 sequence: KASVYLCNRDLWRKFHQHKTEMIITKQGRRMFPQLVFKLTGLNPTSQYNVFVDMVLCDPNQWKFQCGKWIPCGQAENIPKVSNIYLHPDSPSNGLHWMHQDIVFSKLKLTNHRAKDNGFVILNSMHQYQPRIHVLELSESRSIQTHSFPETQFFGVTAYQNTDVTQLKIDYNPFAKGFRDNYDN
# Experiment: PBM E-score of 8-mer (E-score (dimensionless, -0.5 to 0.5)); Tbr is Tbrain of the sea star Patiria miniata (Pm) or the sea urchin Strongylocentrotus purpuratus (Sp); higher = stronger binding preference
# Conditions: the construct has about 5 more residues each side
# Procedure, shortened: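 GST-fused Tbr T-box DNA-binding domains (the whole T-box plus about five flanking residues) were expressed in BL21 E. coli at 20 °C and purified by glutathione affinity chromatography. Universal Agilent oligonucleotide arrays were made double-stranded by primer extension, incubated with 200 nM protein in PBS (pH 7.5), then scanned and quantified. Every ungapped 8-mer was scored from probe intensities. The Universal PBM Analysis Suite gave each word an enrichment E-score, averaged over duplicate arrays.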
row,Sequence,PBM E-score of 8-mer
1,GCCCGACC,-0.213 ± 0.054
2,ACACACCG,0.224 ± 0.013
3,CATTTTCA,0.0656 ± 0.088
4,AGATTCCG,-0.0246 ± 0.022
5,TCGTATCA,0.129 ± 0.031
6,CATGAGTC,-0.08024 ± 0.00076
7,ATACTAGA,-0.222 ± 0.11
8,AAGTGAAG,0.13 ± 0.049
9,AATCGCAT,0.113 ± 0.0034
10,AGATCTCA,0.098 ± 0.054
11,ATAGTGTA,0.0763 ± 0.038
12,AACACGTC,0.372 ± 0.009
13,AACCTACG,-0.159 ± 0.083
14,GGAGGTCA,0.0169 ± 0.067
15,CGTTTGGA,-0.0006 ± 0.068
16,CGGCCCTC,-0.119 ± 0.093
17,ATGTCAAC,0.267 ± 0.024
18,AGGGGGTG,0.269 ± 0.055
19,CCCACACC,0.438 ± 0.033
20,ACAGTTGA,0.2 ± 0.059
21,GATTTTCC,-0.00302 ± 0.027
22,GAAGGTGA,0.348 ± 0.035
23,ACTTGTGA,0.412 ± 0.011
24,CCTGTGAC,0.263 ± 0.011

row,Sequence,PBM E-score of 8-mer
1,AATCGCAC,0.4074 ± 0.00091
2,CCAAGGCA,-0.112 ± 0.0028
3,AGTGCGAA,0.47263 ± 0.00019
4,AACGCAAA,0.0563 ± 0.092
5,CGACCCGA,-0.0816 ± 0.051
6,CCCCCATC,-0.0563 ± 0.053
7,TACCTCCA,-0.0368 ± 0.093
8,ATCCCAGA,-0.0492 ± 0.043
9,CTTCTCAC,0.401 ± 0.011
10,CACACACG,0.233 ± 0.057
11,AGCTGTGG,0.129 ± 0.058
12,GCCGACAC,0.397 ± 0.0048
13,CAGGTGTC,0.4679 ± 0.0019
14,CTTCACAC,0.4852 ± 0.00088
15,GATCGCAC,0.442 ± 0.0075
16,AGGTGCGG,0.429 ± 0.025
17,GCTAACAC,0.417 ± 0.0044
18,CACAAGTG,0.38 ± 0.016
19,CCCCAGCG,-0.148 ± 0.02
20,CCCCAAAA,-0.112 ± 0.042
21,ACCGGTAC,-0.1754 ± 0.0017
22,ATACCTTA,0.1245 ± 0.00057
23,ATCTCACA,0.372 ± 0.0029
24,AGTGAGAG,0.3 ± 0.0092

row,Sequence,PBM E-score of 8-mer
1,CACCTGCA,0.346 ± 0.0038
2,GTTCGCCA,0.158 ± 0.011
3,TAGTGCGA,0.4025 ± 0.0017
4,AGCGAAGA,0.106 ± 0.019
5,ACAACACT,0.345 ± 0.0051
6,CGCACTGC,0.104 ± 0.0094
7,AGTCACAT,0.1318 ± 0.0012
8,ACTTGTGG,0.205 ± 0.00054
9,CGTGAAAA,0.329 ± 0.069
10,AAACCGCG,0.0876 ± 0.057
11,ACGTGCCA,0.361 ± 0.033
12,CTTGCGAA,0.343 ± 0.019
13,CCGAAATC,-0.048 ± 0.0049
14,CGCGTGAC,0.355 ± 0.02
15,AGCGAACC,0.0666 ± 0.08
16,ACTGAGGA,-0.0611 ± 0.02
17,GGTTCGGA,-0.2634 ± 0.0013
18,ACAGTGTG,0.338 ± 0.011
19,AGACTCGA,-0.158 ± 0.006
20,AGACTCGG,-0.23 ± 0.019
21,AGTAAATA,-0.121 ± 0.066
22,ACCGACAC,0.373 ± 0.0082
23,AGCAGGTG,0.377 ± 0.00094
24,TACTTCGA,-0.0694 ± 0.013

row,Sequence,PBM E-score of 8-mer
1,CGCCACAA,0.0762 ± 0.081
2,ATACCTGC,-0.0105 ± 0.0085
3,GAGGTGGC,0.3855 ± 0.0037
4,GATGAGGC,-0.112 ± 0.027
5,CAGACAAA,-0.0589 ± 0.033
6,CGTGTGTA,0.096 ± 0.044
7,CACGCCCC,0.24 ± 0.013
8,CTAACACA,0.354 ± 0.0043
9,GACTCTCA,0.0161 ± 0.056
10,ATCACCCG,0.12 ± 0.057
11,CGTGTGAC,0.399 ± 0.012
12,AGGTGCAA,0.414 ± 0.005
13,AAGTGCCA,0.4045 ± 0.0038
14,CACCTTCC,0.401 ± 0.014
15,GACCTCAC,0.137 ± 0.049
16,ATGTGCTG,0.161 ± 0.0054
17,CACTTGCG,0.387 ± 0.026
18,GTGTGCTA,0.268 ± 0.025
19,CCGCAGAC,-0.143 ± 0.042
20,AATATCAT,-0.161 ± 0.0081
21,CTCGTTAC,-0.116 ± 0.031
22,ACACGTGA,0.283 ± 0.011
23,CGCCGGCG,0.1618 ± 0.00064
24,CAACACGG,0.0142 ± 0.003

row,Sequence,PBM E-score of 8-mer
1,CAGATCAG,-0.0587 ± 0.00064
2,CTCGTCAA,0.201 ± 0.0083
3,ACAAAACA,0.0943 ± 0.064
4,ATGATGAA,-0.154 ± 0.044
5,CATTCACA,0.427 ± 0.014
6,TAAGGCTA,-0.149 ± 0.077
7,CGTAAGTA,0.169 ± 0.0079
8,ATTGACAA,0.298 ± 0.026
9,GCACCTAC,0.352 ± 0.025
10,ACAATGCG,0.222 ± 0.025
11,ATAGGAGC,-0.181 ± 0.022
12,ATTGAAGG,-0.0895 ± 0.13
13,ACGAGGTC,-0.114 ± 0.018
14,CGAGGTGA,0.418 ± 0.01
15,CGATCAGC,0.0172 ± 0.057
16,ACAACACA,0.349 ± 0.0079
17,TAAGGTAA,-0.107 ± 0.0024
18,CCCTGTAA,0.137 ± 0.0029
19,AACCTACC,-0.182 ± 0.056
20,GAGGTGGA,0.06436 ± 0.00017
21,ATTCTCAA,0.138 ± 0.062
22,GGTCGCAA,0.208 ± 0.029
23,AGGGCGTG,0.281 ± 0.01
24,AACAACAA,0.102 ± 0.0091

row,Sequence,PBM E-score of 8-mer
1,TCGCGAGA,0.367 ± 0.01
2,AGGTGCTC,0.012 ± 0.081
3,GTGTCGCA,0.367 ± 0.021
4,CGGTGAGA,0.257 ± 0.012
5,TGACACCA,0.419 ± 0.0076
6,AGATGACG,0.125 ± 0.029
7,CACTTAGG,0.117 ± 0.04
8,GCACGTGC,0.312 ± 0.081
9,AGTGCGAC,0.341 ± 0.024
10,ACGTGCCG,0.199 ± 0.058
11,TCTGTCAA,0.109 ± 0.046
12,ACTGACAA,0.165 ± 0.0096
13,CGTGAACA,0.3774 ± 0.003
14,CTCGAGAC,-0.0685 ± 0.051
15,CCAATAAC,-0.0379 ± 0.13
16,ACCAGACT,-0.1941 ± 0.0019
17,GCAGCGCC,0.189 ± 0.062
18,GATATGCA,0.00558 ± 0.032
19,CCACTATC,0.129 ± 0.028
20,ATGTGTAA,0.342 ± 0.0099
21,GCCAGGCC,-0.217 ± 0.036
22,CCAAGAGG,0.12 ± 0.0026
